Assay results reported in ChEMBL document CHEMBL1157539, “Thousands of chemical starting points for antimalarial lead identification” (Nature, 2010).

Test system: HepG2
Experiment: GSK_TCMDC: Percent inhibition of human HepG2 cell line. Test compounds present at 10uM.
Assay type: functional

Compared with `O=C(CCc1cccnc1)Nc1cccc(-c2ccc(-c3nc4cc(C(F)(F)F)ccc4[nH]3)s2)c1`, `O=C(Nc1ccc(Cl)cc1)Nc1cccc(-c2cccc(-c3nc4ccccc4[nH]3)c2)c1` is higher in Inhibition: 35% for the first, 70% for the second.

Compared with `Cc1cc(O)c2c3c1C(=O)C=C1C3c3c(c(O)cc(O)c3C(=O)C1(C)C)C2=O` (centres undefined), `Cc1cnc(NCC2CCCCC2)nc1NCC(=O)Nc1ccccc1.O=C(O)C(F)(F)F` is lower in Inhibition: 45% for the first, 21% for the second.
